For experiment [1], the target named is Nuclear receptor subfamily 1 group I member 3 (Homo sapiens) (UniProt Q14994). The experiment is described as follows: ATG_CAR_TRANS: Attagene TRANS-FACTORIAL HepG2 Assay for human Constitutive Androstane Receptor (CAR) (AID 2282969).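 Also: activators raise reporter mRNA above DMSO so AC50 marks induction.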 Particulars: HepG2 Attagene TRANS-FACTORIAL CAR reporter. The essentials:
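Steps: transient transfection of HepG2 with multiple GAL4-UAS reporter units; 24 h compound incubation; RNA isolation, RT-PCR, 6-FAM primer extension, HpaI digest; capillary electrophoresis. Gain-of-signal relative to DMSO negative control.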

Experiment [2] can be described thus: ATG_M_19_TRANS: Attagene TRANS-FACTORIAL HepG2 Assay for M19 Transcription Factor (Internal Marker) (AID 2282974). The conditions noted are these: HepG2 Attagene TRANS-FACTORIAL M19 internal marker reporter. In outline:
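Background-control readout: after 24 h chemical exposure of transfected HepG2 carrying GAL4-driven reporter units, RNA was reverse-transcribed, amplified, fluorescently labeled and sized by capillary electrophoresis; gain-of-signal fit against DMSO.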

Experiment [3] has as its target Glucocorticoid receptor (Homo sapiens) (UniProt P04150). The experiment in a line: ATG_GR_TRANS: Attagene TRANS-FACTORIAL HepG2 Assay for human Glucocorticoid Receptor (GR) (AID 2282978).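 Also: activators score as hits since higher reporter transcript over DMSO is fitted.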 The conditions noted are these: HepG2 Attagene TRANS GR reporter, mRNA transcription. In outline:
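Readout is reporter transcript from a chimeric GR-Gal4 acting on GAL4-UAS in transfected human HepG2 liver cells after 24 h exposure, quantified by RT-PCR and capillary electrophoresis. Activation fitted upward against DMSO.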

Experiment [4] deals with Bile acid receptor (Homo sapiens) (UniProt Q96RI1). The experiment in a line: ATG_FXR_TRANS: Attagene TRANS-FACTORIAL HepG2 Assay for Farnesoid X Receptor (FXR) (AID 2282979).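 Also: hits raise reporter mRNA above DMSO so AC50 marks FXR activation.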 The conditions noted are these: HepG2 Attagene TRANS FXR-GAL4 reporter transcription. In outline: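 Transient transfection of HepG2 with multiplexed GAL4-UAS reporter units; exogenous FXR-GAL4 chimera. Dose 24 h → TriZol RNA → oligo(dT) RT → PCR, 6-FAM primer extension, HpaI cut → CE. Gain vs DMSO.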
Bile acid receptor (Homo sapiens), sequence (Q96RI1 whole entry, looked up, the tested form may be a part): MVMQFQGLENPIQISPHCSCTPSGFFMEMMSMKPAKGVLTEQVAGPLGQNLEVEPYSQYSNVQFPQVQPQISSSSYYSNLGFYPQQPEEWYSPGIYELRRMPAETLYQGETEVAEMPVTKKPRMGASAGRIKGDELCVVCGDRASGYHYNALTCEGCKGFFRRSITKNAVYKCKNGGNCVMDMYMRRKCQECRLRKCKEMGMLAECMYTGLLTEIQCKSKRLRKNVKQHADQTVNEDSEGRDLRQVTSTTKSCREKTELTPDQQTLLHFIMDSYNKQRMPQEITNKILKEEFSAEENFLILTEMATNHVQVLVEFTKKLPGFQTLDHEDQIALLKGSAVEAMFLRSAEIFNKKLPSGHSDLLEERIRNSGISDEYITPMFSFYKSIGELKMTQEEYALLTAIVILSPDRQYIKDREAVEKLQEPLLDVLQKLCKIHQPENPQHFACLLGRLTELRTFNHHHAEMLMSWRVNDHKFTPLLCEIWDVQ

Experiment [5] deals with Oxysterols receptor LXR-alpha (Homo sapiens) (UniProt Q13133). The experiment is described as follows: ATG_LXRa_TRANS: Attagene TRANS-FACTORIAL HepG2 Assay for human Liver X Receptor alpha (LXRa) (AID 2282980). Particulars: HepG2 Attagene TRANS reporter, LXRa transactivation. The essentials:
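Transfect HepG2 with GAL4-UAS multiplex reporter constructs (TRANS format, chimeric receptor-GAL4); treat 24 h; extract RNA, reverse-transcribe, PCR-amplify, FAM-label, HpaI-digest; resolve fragments by capillary electrophoresis. Upward response vs DMSO.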

Experiment [6] deals with Oxysterols receptor LXR-beta (Homo sapiens) (UniProt P55055). The experiment is described as follows: ATG_LXRb_TRANS: Attagene TRANS-FACTORIAL HepG2 Assay for human Liver X Receptor beta (LXRb) (AID 2282981). The conditions noted are these: HepG2 Attagene TRANS GAL4-LXRb reporter, mRNA. The essentials:
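Measures induction of a Gal4-driven reporter transcript in HepG2 cells expressing an exogenous LXRb-Gal4 fusion. Cells are exposed to compound for 24 h before RNA isolation and RT-PCR with capillary electrophoresis detection.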

The target of experiment [7] is human Peroxisome Proliferator-activated Receptor delta (PPARd), PPARD (gene 5467) (UniProt Q03181). The experiment in a line: ATG_PPARd_TRANS: Attagene TRANS-FACTORIAL HepG2 Assay for human Peroxisome Proliferator-activated Receptor delta (PPARd) (AID 2283002). In outline: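 HepG2 cells transiently transfected with multiplexed GAL4-UAS reporter units and exogenous chimeric NR-Gal4 proteins; 24 h compound exposure. Reporter mRNA measured by RT-PCR, 6-FAM labelling, HpaI digestion and capillary electrophoresis; gain of signal versus DMSO.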

Experiment [8] addresses Retinoic acid receptor RXR-alpha (Homo sapiens) (UniProt P19793). The experiment in a line: ATG_RXRa_TRANS: Attagene TRANS-FACTORIAL HepG2 Assay for human Retinoid X Receptor alpha (RXRa) (AID 2283012). In outline: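 Measures exogenous chimeric NR-GAL4 activity in transfected HepG2 liver cells after 24 h of dosing. Induced reporter mRNA was detected by RT-PCR with capillary electrophoresis, and gain of signal was analysed against DMSO.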

The target in experiment [9] is human Thyroid Receptor alpha (THRa1), THRA (gene 7067) (UniProt P10827). The experiment in a line: ATG_THRa1_TRANS: Attagene TRANS-FACTORIAL HepG2 Assay for human Thyroid Receptor alpha (THRa1) (AID 2283014). In outline:
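Reporter transcript induction, read by capillary electrophoresis of 6-FAM-labelled RT-PCR products, reflects activity of a transfected THRa1-Gal4 fusion in HepG2 liver cells. Cells were dosed for 24 h; activity was fitted in the positive direction against DMSO.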

Experiment [10] deals with human Vitamin D Receptor (VDR), VDR (gene 7421) (UniProt P11473). The experiment is described as follows: ATG_VDR_TRANS: Attagene TRANS-FACTORIAL HepG2 Assay for human Vitamin D Receptor (VDR) (AID 2283022). The essentials: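 Steps: transfect HepG2 with GAL4-UAS-driven reporter constructs; dose compounds 24 h; isolate RNA, reverse-transcribe, PCR-amplify with 6-FAM-labelled primer extension and HpaI digestion; quantify fragments by capillary electrophoresis relative to DMSO.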
human Vitamin D Receptor (VDR), VDR (gene 7421), sequence (P11473 whole entry, looked up, the tested form may be a part): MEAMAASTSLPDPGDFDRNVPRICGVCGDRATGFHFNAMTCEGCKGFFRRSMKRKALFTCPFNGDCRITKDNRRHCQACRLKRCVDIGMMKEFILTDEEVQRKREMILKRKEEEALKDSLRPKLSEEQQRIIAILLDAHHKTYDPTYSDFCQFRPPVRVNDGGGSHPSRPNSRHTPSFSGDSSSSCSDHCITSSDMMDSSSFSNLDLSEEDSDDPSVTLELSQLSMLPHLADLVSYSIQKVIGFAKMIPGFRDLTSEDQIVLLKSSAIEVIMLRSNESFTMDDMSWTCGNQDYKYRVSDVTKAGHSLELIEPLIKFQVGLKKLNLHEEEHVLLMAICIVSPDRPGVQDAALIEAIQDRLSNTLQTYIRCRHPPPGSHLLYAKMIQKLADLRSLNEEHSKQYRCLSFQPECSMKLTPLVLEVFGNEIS

Experiment [11] in a line: TOX21_p53_BLA_p4_viability: Viability Assessment in the Tox21 HCT-116 p53 Agonism Beta-lactamase Assay, Phase 4 (AID 2283597).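 Also: hits lower the luminescence signal meaning cytotoxicity.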 The essentials:
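Readout: ATP luminescence (CellTiter-Glo), measured 30 min after reagent addition at RT. The reagent followed a 2 h CCF4-AM incubation, and the cells had been exposed to compound for 16 h at 37C.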

Experiment [12] in a line: ATG_PPRE_CIS: Attagene CIS-FACTORIAL HepG2 Assay for human Peroxisome Proliferator-activated Response Element (PPRE) (AID 2282958; active = hit-call score of the fitted dose curve at least 0.9, where 1 is the maximum; inactive = score below 0.9). The conditions noted are these: HepG2 PPRE cis-element reporter, Attagene transcription factor profiling; actives raise or lower the signal. In outline:
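Endogenous PPRE-driven transcription is measured in HepG2 cells carrying transfected multi-reporter constructs. Reporter transcripts are quantified by RT-PCR, HpaI digestion and capillary electrophoresis 24 h after dosing. DMSO baseline, bidirectional fit.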

Experiment [13] is described as follows: ATG_VDRE_CIS: Attagene CIS-FACTORIAL HepG2 Assay for human Vitamin D Receptor Element (VDRE) (AID 2282968; active = hit-call score of the fitted dose curve at least 0.9, where 1 is the maximum; inactive = score below 0.9). Particulars: HepG2 VDRE cis-reporter transcription, actives raise or lower the signal. The essentials: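 Steps: transfect HepG2 with multiple reporter transcription units; dose chemicals 24 h; isolate RNA; RT-PCR; label with 6-FAM primer extension; HpaI digest; capillary electrophoresis. Curves fitted both directions against DMSO.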

Experiment [14] has as its target Peroxisome proliferator-activated receptor gamma (Homo sapiens) (UniProt P37231). The experiment is described as follows: ATG_PPARg_TRANS: Attagene TRANS-FACTORIAL HepG2 Assay for human Peroxisome Proliferator-activated Receptor-gamma (PPARg) (AID 2283007). The essentials:
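After 24 h of chemical exposure, transfected HepG2 cells carrying PPARγ-Gal4 chimera reporter constructs are lysed for RNA. Reporter transcripts are measured by RT-PCR and capillary electrophoresis with fluorescent labelling, and gain of signal is fitted versus DMSO.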

The nature of experiment [15]: CCTE_Harrill_HTTr_Viability_MCF7: CCTE's 6-hour Cell Viability Assessment for the High-Throughput Transcriptomics (HTTr) Platform, in MCF-7 cells cultured in DMEM + 10% fetal bovine serum, Harrill Lab (AID 2284010; active = hit-call score of the fitted dose curve at least 0.9, where 1 is the maximum; inactive = score below 0.9). In outline:
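Read-out is propidium iodide gain of signal by high-content imaging, reflecting membrane integrity loss. Measurements are taken 6 h after dosing, eight concentrations per chemical, with DMSO serving as baseline for bidirectional curve fitting.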

Experiment [16] is described as follows: CCTE_Harrill_HTTr_Apoptosis_MCF7: CCTE's 6-hour Apoptosis Assessment for the High-Throughput Transcriptomics (HTTr) Platform, in MCF-7 cells cultured in DMEM + 10% fetal bovine serum, Harrill Lab (AID 2284011; active = hit-call score of the fitted dose curve at least 0.9, where 1 is the maximum; inactive = score below 0.9). The essentials: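 MCF-7 (DMEM + 10% FBS), 384-well; 8-pt dilution series, 6 h chemical exposure; caspase-3/7 activation via CellEvent Caspase 3/7 Green, HCI; bidirectional fit vs DMSO.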

Experiment [17] can be described thus: ATG_GAL4_TRANS: Attagene TRANS-FACTORIAL HepG2 Assay for GAL4 (Internal Marker) (AID 2282976). Particulars: HepG2 Attagene TRANS GAL4 internal marker reporter. In outline:
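First, HepG2 cells were transfected with reporter units under GAL4-UAS control. Next, they were treated with chemical for 24 h. Finally, RNA was reverse-transcribed, PCR-amplified, FAM-labelled and resolved by capillary electrophoresis, with induction scored against DMSO.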

Experiment [18] can be described thus: ATG_M_06_TRANS: Attagene TRANS-FACTORIAL HepG2 Assay for M06 Transcription Factor (Internal Marker) (AID 2282983).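 Also: reporter transcript level by RT-PCR then capillary electrophoresis fluorescence.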 Particulars: HepG2 Attagene TRANS M06 internal marker reporter. In outline:
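Background control endpoint: reporter mRNA from transiently transfected HepG2 after 24 h dosing, detected by RT-PCR with capillary electrophoresis fluorescence. Analysed for gain versus DMSO.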

For experiment [19], the target named is human RAR-related Orphan Receptor beta (RORb), RORB (gene 6096) (UniProt Q92753). The experiment in a line: ATG_RORb_TRANS: Attagene TRANS-FACTORIAL HepG2 Assay for human RAR-related Orphan Receptor beta (RORb) (AID 2283010). In outline: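 Transfect HepG2 with multiple GAL4-UAS reporter transcription units; dose chemicals for 24 h; isolate RNA, reverse-transcribe and PCR-amplify reporter sequences; label, digest and resolve fragments by capillary electrophoresis; fit increases relative to DMSO.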
human RAR-related Orphan Receptor beta (RORb), RORB (gene 6096), sequence (Q92753 whole entry, looked up, the tested form may be a part): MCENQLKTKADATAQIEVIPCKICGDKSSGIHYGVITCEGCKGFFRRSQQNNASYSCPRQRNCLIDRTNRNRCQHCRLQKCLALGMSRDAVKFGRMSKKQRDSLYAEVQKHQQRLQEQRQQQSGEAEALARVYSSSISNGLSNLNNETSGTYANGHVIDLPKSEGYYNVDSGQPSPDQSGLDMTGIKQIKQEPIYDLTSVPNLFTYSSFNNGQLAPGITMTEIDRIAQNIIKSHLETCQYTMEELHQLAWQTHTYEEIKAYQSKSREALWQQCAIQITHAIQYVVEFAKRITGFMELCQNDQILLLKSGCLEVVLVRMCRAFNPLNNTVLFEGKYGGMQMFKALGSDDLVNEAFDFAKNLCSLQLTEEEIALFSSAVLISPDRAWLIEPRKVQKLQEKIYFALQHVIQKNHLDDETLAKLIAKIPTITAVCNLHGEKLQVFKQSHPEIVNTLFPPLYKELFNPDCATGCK

Experiment [20] is described as follows: ACEA_ER_AUC_viability: ACEA Biosciences xCELLigence Real-Time Cell Analysis on Estrogen Receptor Agonism for Viability (AID 2283782).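 Also: hit means loss of impedance signal meaning reduced cell growth or viability.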 In outline:
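Continuous-exposure impedance cell analysis uses T-47D cells in charcoal-stripped serum, eight 1:4 dilutions topping at 100 uM final, biological duplicate. Area under the growth curve at 80 h is fitted against DMSO baseline.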

Records with an inconclusive call do not appear. Some compounds were tested as several samples or in several runs, with calls that do not always agree. Active and inactive are the calls of the source. The calls were made as follows, unless noted: active = hit-call score of the fitted dose curve at least 0.9, where 1 is the maximum; inconclusive = response in the unintended direction; inactive = score below 0.9.

human Thyroid Receptor alpha (THRa1), THRA (gene 7067), sequence (P10827 whole entry, looked up, the tested form may be a part): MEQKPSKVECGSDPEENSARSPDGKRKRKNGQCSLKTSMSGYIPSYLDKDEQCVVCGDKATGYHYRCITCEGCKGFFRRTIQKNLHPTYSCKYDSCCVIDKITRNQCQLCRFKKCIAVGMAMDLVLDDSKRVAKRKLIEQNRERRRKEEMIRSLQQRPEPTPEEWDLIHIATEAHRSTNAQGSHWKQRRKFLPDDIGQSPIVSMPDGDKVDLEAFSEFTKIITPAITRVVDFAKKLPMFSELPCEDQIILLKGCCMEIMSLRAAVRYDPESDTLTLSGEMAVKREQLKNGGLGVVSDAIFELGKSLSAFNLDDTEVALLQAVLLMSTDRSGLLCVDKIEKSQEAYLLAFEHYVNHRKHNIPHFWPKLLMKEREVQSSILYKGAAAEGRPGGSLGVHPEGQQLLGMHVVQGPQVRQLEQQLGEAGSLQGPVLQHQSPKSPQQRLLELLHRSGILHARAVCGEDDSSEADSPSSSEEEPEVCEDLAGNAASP
Glucocorticoid receptor (Homo sapiens), sequence (P04150 whole entry, looked up, the tested form may be a part): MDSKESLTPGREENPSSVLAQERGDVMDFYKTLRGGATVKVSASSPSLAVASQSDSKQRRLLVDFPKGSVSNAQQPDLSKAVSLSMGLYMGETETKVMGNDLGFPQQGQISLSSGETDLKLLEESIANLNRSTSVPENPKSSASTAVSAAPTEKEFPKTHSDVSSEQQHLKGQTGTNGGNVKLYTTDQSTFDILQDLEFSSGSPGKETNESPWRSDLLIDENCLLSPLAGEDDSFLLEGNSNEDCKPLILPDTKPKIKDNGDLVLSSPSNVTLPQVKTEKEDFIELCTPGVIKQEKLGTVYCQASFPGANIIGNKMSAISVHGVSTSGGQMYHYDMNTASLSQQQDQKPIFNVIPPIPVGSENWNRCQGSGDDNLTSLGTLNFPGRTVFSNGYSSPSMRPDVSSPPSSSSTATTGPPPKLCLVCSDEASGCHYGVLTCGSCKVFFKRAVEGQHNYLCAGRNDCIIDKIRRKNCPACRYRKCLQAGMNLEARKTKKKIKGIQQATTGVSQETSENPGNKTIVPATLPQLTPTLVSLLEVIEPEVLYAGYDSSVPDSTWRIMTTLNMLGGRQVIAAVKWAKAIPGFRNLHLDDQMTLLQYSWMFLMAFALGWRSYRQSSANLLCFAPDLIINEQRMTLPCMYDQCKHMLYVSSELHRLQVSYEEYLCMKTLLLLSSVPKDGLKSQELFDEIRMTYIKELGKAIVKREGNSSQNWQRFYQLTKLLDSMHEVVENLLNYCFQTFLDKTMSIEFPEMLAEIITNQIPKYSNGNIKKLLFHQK
Oxysterols receptor LXR-alpha (Homo sapiens), sequence (Q13133 whole entry, looked up, the tested form may be a part): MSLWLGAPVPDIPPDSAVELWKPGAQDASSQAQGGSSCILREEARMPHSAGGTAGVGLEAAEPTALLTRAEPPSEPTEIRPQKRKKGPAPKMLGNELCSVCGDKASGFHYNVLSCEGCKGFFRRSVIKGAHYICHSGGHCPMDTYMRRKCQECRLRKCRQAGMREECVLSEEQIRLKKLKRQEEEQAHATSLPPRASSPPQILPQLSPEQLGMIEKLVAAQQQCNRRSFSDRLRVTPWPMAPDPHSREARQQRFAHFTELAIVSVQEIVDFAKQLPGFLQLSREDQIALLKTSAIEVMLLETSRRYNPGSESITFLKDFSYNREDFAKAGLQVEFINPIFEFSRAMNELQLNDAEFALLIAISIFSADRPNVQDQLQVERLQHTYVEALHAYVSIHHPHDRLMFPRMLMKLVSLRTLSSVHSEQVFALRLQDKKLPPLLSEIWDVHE
Oxysterols receptor LXR-beta (Homo sapiens), sequence (P55055 whole entry, looked up, the tested form may be a part): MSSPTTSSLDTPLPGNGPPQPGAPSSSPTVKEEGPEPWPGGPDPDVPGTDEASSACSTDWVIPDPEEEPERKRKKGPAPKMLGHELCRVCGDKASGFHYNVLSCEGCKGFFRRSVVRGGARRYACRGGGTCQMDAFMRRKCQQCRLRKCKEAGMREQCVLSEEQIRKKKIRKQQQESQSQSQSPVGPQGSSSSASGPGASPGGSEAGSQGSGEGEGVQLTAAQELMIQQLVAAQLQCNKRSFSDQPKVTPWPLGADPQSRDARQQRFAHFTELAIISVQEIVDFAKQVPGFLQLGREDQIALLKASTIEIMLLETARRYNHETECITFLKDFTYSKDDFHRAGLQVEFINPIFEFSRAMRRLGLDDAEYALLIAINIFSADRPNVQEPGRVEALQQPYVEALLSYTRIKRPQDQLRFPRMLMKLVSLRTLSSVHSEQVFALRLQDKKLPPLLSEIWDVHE
Peroxisome proliferator-activated receptor gamma (Homo sapiens), sequence (P37231 whole entry, looked up, the tested form may be a part): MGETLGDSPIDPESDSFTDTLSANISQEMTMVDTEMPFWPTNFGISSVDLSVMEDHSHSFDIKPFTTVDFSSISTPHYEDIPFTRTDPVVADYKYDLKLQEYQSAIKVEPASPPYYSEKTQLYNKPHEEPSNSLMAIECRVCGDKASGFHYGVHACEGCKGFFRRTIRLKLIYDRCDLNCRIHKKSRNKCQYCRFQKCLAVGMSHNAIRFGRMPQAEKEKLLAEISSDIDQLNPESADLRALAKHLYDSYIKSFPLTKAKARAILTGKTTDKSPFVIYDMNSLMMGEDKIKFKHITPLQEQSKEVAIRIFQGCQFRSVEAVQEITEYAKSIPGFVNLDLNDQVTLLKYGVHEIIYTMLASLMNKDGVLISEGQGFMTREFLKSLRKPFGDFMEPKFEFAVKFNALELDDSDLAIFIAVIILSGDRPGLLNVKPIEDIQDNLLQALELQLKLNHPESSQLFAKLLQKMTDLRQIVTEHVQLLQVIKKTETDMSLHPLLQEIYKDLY
Nuclear receptor subfamily 1 group I member 3 (Homo sapiens), sequence (Q14994 whole entry, looked up, the tested form may be a part): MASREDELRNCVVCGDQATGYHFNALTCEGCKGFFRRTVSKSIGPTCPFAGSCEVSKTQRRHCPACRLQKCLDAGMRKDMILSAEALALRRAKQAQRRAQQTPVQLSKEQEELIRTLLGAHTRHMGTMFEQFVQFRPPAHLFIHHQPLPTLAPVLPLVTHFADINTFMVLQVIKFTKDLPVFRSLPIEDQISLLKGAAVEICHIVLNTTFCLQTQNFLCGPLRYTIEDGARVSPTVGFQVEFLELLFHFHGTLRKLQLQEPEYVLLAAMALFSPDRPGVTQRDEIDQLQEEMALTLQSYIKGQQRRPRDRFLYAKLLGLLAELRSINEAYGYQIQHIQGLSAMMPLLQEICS
Retinoic acid receptor RXR-alpha (Homo sapiens), sequence (P19793 whole entry, looked up, the tested form may be a part): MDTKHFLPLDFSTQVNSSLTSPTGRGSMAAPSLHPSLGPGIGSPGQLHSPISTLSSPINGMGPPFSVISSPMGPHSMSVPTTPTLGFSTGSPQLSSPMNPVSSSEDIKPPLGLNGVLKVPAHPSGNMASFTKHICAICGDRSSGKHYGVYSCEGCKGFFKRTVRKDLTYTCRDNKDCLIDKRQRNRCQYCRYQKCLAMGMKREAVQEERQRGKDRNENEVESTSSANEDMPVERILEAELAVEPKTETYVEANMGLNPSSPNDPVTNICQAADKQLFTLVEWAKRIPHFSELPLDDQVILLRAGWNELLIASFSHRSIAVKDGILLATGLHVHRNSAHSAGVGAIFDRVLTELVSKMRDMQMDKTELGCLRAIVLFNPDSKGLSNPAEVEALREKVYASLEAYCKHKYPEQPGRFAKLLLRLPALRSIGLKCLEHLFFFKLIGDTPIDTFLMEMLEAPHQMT

Broadly, the AC50 is the midpoint of the concentration-response curve, whichever way the signal moves. As to `CC(C)(C)NC(=O)[C@@H]1CN(Cc2cccnc2)CCN1C[C@@H](O)C[C@@H](Cc1ccccc1)C(=O)N[C@H]1c2ccccc2C[C@H]1O`, the compound was called inactive in experiment [1], in [2], in [4], in [5], in [6] and in [7]. Also, the result in experiment [8], in experiment [9], in [10] and in [11] was inactive. In addition, the AC50 is 13.4 µM (active) in experiment [3] and 33.2 µM (active) in experiment [11].
Consider `O=C(C1CCCCC1)N1CC(=O)N2CCc3ccccc3C2C1` (configuration not stated), for which the call in [12], in [3], in experiment [14], in experiment [10], in experiment [15] and in [16] was inactive. The AC50 in [13] is 13.7 µM (active).
As to `CC/C=C/CCO`, the result in experiment [17], in [4], in experiment [5], in [18], in experiment [9] and in experiment [10] was inactive. Moreover, the compound was classed as inactive in experiment [11].
Regarding `CC[N+](CC)(CC(=O)Nc1c(C)cccc1C)Cc1ccccc1` (tested in a mixture with another compound), the compound was called inactive in experiment [17], in [19], in experiment [15] and in experiment [16].
On to `CCCC[N+]1(C)CCCC1`, for which the compound was called inactive in experiment [5], in experiment [6], in [18], in experiment [14] and in experiment [19].
With `O=C(O)Cc1c[nH]c2ccccc12`, the result in experiment [1], in [2], in [17], in experiment [3], in experiment [4] and in [5] was inactive. Also, the compound was classed as inactive in [6], in experiment [9], in experiment [11], in experiment [20], in experiment [15] and in [16].
As for `CC1=NN(c2cc(Cl)c(S(=O)(=O)O)cc2Cl)C(=O)C1N=Nc1ccc(S(=O)(=O)O)cc1` (configuration not stated), the compound was classed as inactive in experiment [13], in experiment [2], in experiment [17], in experiment [5], in experiment [6] and in [18]. The outcome in experiment [19], in [9], in [10] and in experiment [11] was inactive.

The record behind these values is PubChem BioAssay (EPA / NIEHS).
